Source: PubChem BioAssay
In the library only some 3.5% were active in any assay of this set; here they are far more common.
Tau ThT inhib = qHTS for Inhibitors of Tau Fibril Formation, Thioflavin T Binding. Microtubule-associated protein tau (Homo sapiens), P10636. recombinant tau K18 P301L, heparin-induced fibrillization, ThT fluorescence. Potency, µM (doses to about 57.4 µM), for the others: top-dose activity, negative = inhibition, actives largely listed as inhibitors. 270,000 tested, 2.1% active; further: nearly all actives have a fitted effect of over 55% in size
Target sequence (P10636 561-689 P618L limits assumed): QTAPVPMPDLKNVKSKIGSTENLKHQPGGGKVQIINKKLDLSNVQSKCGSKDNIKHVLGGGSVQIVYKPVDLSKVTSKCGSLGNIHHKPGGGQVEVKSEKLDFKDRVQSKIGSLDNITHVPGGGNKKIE
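ThT emission at 510 nm, taken 1 hr after adding 30 uM dye, quantifies aggregates formed when 20 uM heparin acts on human tau K18 P301L for 6 hr at 37 C.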
Tau fluor counter = Counterscreen qHTS for Inhibitors of Tau Fibril Formation, Fluorescence Polarization; tau K18 P301L Alexa594 fluorescence, heparin fibrillization; Potency, µM (titrated, usually from 57.7 µM), inactives show top-dose activity change, negative = decrease; 280,000 tested, 0.93% active; further: nearly all actives have a fitted effect of over 55% in size
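Human tau K18 P301L (15 uM unlabeled, 0.24 uM Alexa 594-labeled) in 100 mM sodium acetate pH 7 with 20 uM heparin, 6 hr at 37 C. ThT 30 uM added, 1 hr ambient; Alexa 594 FP and total fluorescence read at 555/632 nm.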
Tau FP inhib = qHTS for Inhibitors of Tau Fibril Formation, Fluorescence Polarization; Microtubule-associated protein tau (Homo sapiens), P10636; K18 P301L tau heparin fibrillization, Alexa594 FP, 6 h; Potency, µM (doses to about 57.7 µM), without a hit: at the top dose activity, negative = inhibition, most hits filed as inhibitors; 280,000 tested, 0.39% active; further: nearly all actives have a fitted effect of over 55% in size
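Quantitative HTS format: compounds meet 15 uM recombinant K18 P301L tau and Alexa 594-tau tracer in 100 mM sodium acetate pH 7; 20 uM heparin triggers fibrillization at 37 C over 6 hr; FP gives the signal.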
TexasRed fluor = Total Fluorescence Counterscreen for Inhibitors of the Interaction of Thyroid Hormone Receptor and Steroid Receptor Coregulator 2; Potency, µM (series often up to 106 µM), for inactives: at the top dose fluorescence change, negative = quenching; AID 1479, 2009; 280,000 tested, 0.29% active; TRb/SRC2 Texas Red total fluorescence interference; active means well fitted curve in either direction with a large enough effect; inconclusive means small, poorly fitted or top-dose-only effect
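Human TRb ligand-binding domain at 0.6 uM with 20 nM Texas Red SRC2 peptide in Tris buffer containing 1 uM T3 and 5% DMSO, incubated with compound 5 h at ambient temperature. Total fluorescence (555/632 nm) calculated as parallel + 2 × perpendicular.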
KDM4E inh = qHTS Assay for Inhibitors of Human Jumonji Domain Containing 2E (JMJD2E); AID 2147, 2009; Potency, µM (top dose mostly 57.1 µM), without a hit: at the top dose activity change, negative = inhibition, hits mostly inhibitors; JMJD2E catalytic domain, FDH-coupled NADH fluorescence (FDH is formaldehyde dehydrogenase); 230,000 tested, 1.6% active; Lysine-specific demethylase 4E (Homo sapiens), B2RXH2; active means well fitted inhibition curve with a large enough effect, not every such curve was filed as active; inconclusive means small, poorly fitted or top-dose-only effect, or another doubt; inactive means no such curve, though single readings can be large or run the other way;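 further: 0% = wells with enzyme and -100% = buffer wells without enzyme; nearly all actives have a fitted effect of over 50% in size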
Target sequence (B2RXH2 1-337 limits assumed): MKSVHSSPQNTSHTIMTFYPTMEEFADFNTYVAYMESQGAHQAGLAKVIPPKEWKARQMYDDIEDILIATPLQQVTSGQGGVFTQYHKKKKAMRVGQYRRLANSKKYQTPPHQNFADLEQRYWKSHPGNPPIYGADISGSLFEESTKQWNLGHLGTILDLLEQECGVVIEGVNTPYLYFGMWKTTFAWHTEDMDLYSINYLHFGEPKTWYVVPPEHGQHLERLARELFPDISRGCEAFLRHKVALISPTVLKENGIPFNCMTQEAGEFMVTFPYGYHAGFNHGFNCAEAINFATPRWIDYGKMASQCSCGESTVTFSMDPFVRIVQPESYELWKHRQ
TRb SRC2 PPI = qHTS for Inhibitors of the Interaction of Thyroid Hormone Receptor and Steroid Receptor Coregulator 2; Thyroid hormone receptor beta (Homo sapiens), P10828; TRbeta-SRC2 peptide binding, fluorescence polarization; receptor liganded with 1 µM T3; Potency, µM (highest dose often 106 µM), without a hit: at the top dose activity change, negative = inhibition, usual class: inhibitors; 280,000 tested, 0.065% active; AID 1469, 2008;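 further: plate controls were bound peptide for no effect and peptide without receptor for full effect; nearly all actives have a fitted effect of over 50% in size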
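TRb LBD 0.6 uM + Texas Red SRC2 peptide 20 nM, 1 uM T3, Tris buffer w/ 5% DMSO; compound pinned, 5 h RT; FP read ex 555/em 632; normalized to unbound and bound controls.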
* hit, by the source's call; ? = inconclusive; . = no result shown; ! = not confirmed by another sample; [ ] = remark or other dose. Unless noted, the call rests on the fitted dose curve; in most records, active means well fitted curve in the direction sought with a large enough effect; inconclusive means small, poorly fitted or top-dose-only effect, or another doubt; inactive means no such curve, though single readings can be large; an effect the other way counts as inactive or inconclusive. Unless noted, on the % scale 0 is the no-effect control and ±100 the full control effect; potency means the concentration at half of the fitted maximal effect.

SMILES	Tau ThT inhib	Tau fluor counter	Tau FP inhib	TexasRed fluor	KDM4E inh	TRb SRC2 PPI
COc1ccc(CC(=O)O)cc1O	3%	3%	6%	-1%	9%	-7%
O=C(CSc1nnc2ccc3ccccc3n12)c1ccc(F)cc1	-8%	-5%	1%	4%	.	-4%
COC(=O)CCCC1=CC2=C(c3ccccc3)C(=O)C(C)(OC(=O)C3CCCC3)C(=O)C2=CN1CCN1CCOCC1 (configuration not stated)	-13%[11.5 µM]	-6%[11.6 µM]	-3%[11.6 µM]	-1%[11.2 µM]	3.2µM*!	-1%[11.2 µM]
CCN1CCN(c2cc(N3CCc4ccccc4C3)c(F)cc2[N+](=O)[O-])CC1	14µM*	-22%	6%	0%	5%	-2%
CCOc1cc(Br)c(C2C(C(=O)OC)=C(C)NC3=C2C(=O)c2ccccc23)cc1OCC (configuration not stated)	?	?	11%	-4%	.	10%
CC(=O)c1ccc(NC(=O)c2ccc3nc(-c4ccco4)c(-c4ccco4)nc3c2)cc1	13µM*	?	-14%	?	?	16%
COc1c(C)cc(S(=O)(=O)NC2CC(C)(C)NC(C)(C)C2)c(C)c1C	-17%	-4%	-6%	-2%	-5%	5%
O=[N+]([O-])c1ccc(N2CCCCC2)cc1NCCOc1ccccc1	?	?	-3%	2%	6%	0%
Nc1c(C=C2C=CC(=O)C=C2)c(=O)nc2snc(SCc3ccccc3)n12	7.9µM*	?	?	-2%	-22%	-7%
COc1cc(C2NC(=O)N(C)C3=C2C(=O)N(c2cccc(Cl)c2)C3)ccc1O (configuration not stated)	10%	-4%	1%	1%	.	0%
COc1ccccc1CNC(=O)C1CCN(S(=O)(=O)c2ccc3[nH]c(=O)ccc3c2)CC1	4%	1%	9%	2%	.	-3%
C/C(=N\NC(=O)CSCc1ccc([N+](=O)[O-])cc1)c1ccccc1	?	-26%	-1%	0%	10%	4%
CC1(C)CC(=O)C2=C(C1)Nc1nc(SCCN3CCOCC3)[nH]c(=O)c1C2c1cccs1 (configuration not stated)	-11%	-6%	9%	-1%	?	-5%
FC(F)(F)c1cccc(NC(=S)NNC(=S)Nc2ccc(Cl)cc2)c1	.	8.9µM*[quencher]	?	-1%	?	-8%
COc1ccccc1Nc1nc(-c2c(C)[nH]c3ccccc23)cs1	?	?	8%	18%	28µM*	7%
CCOC(=O)c1c(-c2cccc([N+](=O)[O-])c2)csc1N	?	22µM*[quencher]	7%	-2%	-8%	7%
CCCn1c(NCc2cccc(OC)c2O)nc2ccccc21	-12%	-15%	15%	-2%	-4%	-8%
C/C(=N/Nc1nc(-c2ccccc2)cc(-c2ccccc2)n1)c1ccc(N)cc1	?	?	0%	-3%	4%	-4%
CCCCC/C=C/C=C1/C(=O)C=C[C@@H]1C/C=C\CCCC(=O)O	16µM*!	-4%	?	1%	-12%	1%
COc1ccc(Nc2ccc3cc(S(=O)(=O)N4CCCC4)ccc3n2)cc1Cl	?	2.8µM*[quencher]	7%	-2%	.	-2%
CC(=O)N1CCc2cc(Br)cc(S(=O)(=O)CCC(=O)N3CCN(c4ccccc4)CC3)c21	-13%	-17%	-2%	0%	.	2%
O=C(COc1ccccc1Cl)N1CCN(c2ccc([N+](=O)[O-])c(N3CCOCC3)c2)CC1	13µM*	?	-6%	1%	-8%	-17%
Cc1c(C=O)c(Cl)n(C)c(=O)c1C#N	?	-2%	-8%	3%	20µM*	-3%
COc1ccc(NC(=O)/C(Cl)=C(/Cl)S(=O)(=O)Cc2ccc(C)cc2)cn1	8.9µM*	-25%	?	3%	-3%	5%
CCN(CC)CCCNC(=O)c1nn(C)c2c1CSc1ccccc1-2	?	25µM*[quencher]	?	-4%	.	1%
SMILES	Tau ThT inhib	Tau fluor counter	Tau FP inhib	TexasRed fluor	KDM4E inh	TRb SRC2 PPI
CCOc1ccc(N(CC(=O)Nc2ccccc2CC)S(=O)(=O)c2c(C)[nH]c(=O)[nH]c2=O)cc1	-8%	-10%	0%	1%	.	5%
COc1cccc(NC(=O)Cn2c(=O)n(Cc3ccccc3)c(=O)c3ccccc32)c1	5%	-12%	?	-3%	.	-3%
COC(=O)c1ccccc1S(=O)(=O)N(Cc1cc2cc3c(cc2[nH]c1=O)OCO3)C1CCCCC1	1%	-15%	5%	2%	?	-1%
Cc1cc(=O)n(CCc2ccccc2)c(O)c1C#N	?	-18%	-8%	-1%	11µM*	8%
Oc1ccc(N2CCN(c3nc(-c4cccs4)nc4ccccc34)CC2)cc1	.	14µM*[quencher]	5%	-2%	?	0%
c1ccc(N2CCN(c3nc4cc5c(cc4s3)OCO5)CC2)cc1	2.5µM*	-18%	-4%	0%	-5%	-8%
CCc1ccccc1N(C)C(=O)c1nn(-c2ccc(OC)cc2)c(=O)c2c1c1ccccc1n2C	-15%	-27%	-9%	0%	.	4%
Oc1ccc(NCc2ccccc2OCc2ccc(Cl)cc2)cc1	14µM*	?	-15%	?	.	?
COc1cc(/C=C2\SC(=S)N(CCC(=O)Nc3ccccc3)C2=O)cc(OC)c1OC	4%	0%	5%	1%	3%	0%
O=C(CCc1ccccc1)Nc1nc2ccc(S(=O)(=O)N3CCOCC3)cc2s1	2%	-2%	-1%	0%	-24%	-17%
NCCS	16µM*	?	?	-5%	1%	0%
COc1ccc(-c2[nH]c(-c3ccc4c(c3)OCO4)nc2-c2ccccc2)cc1	?	14µM*[quencher]	9%	-3%	?	6%
O=C(O)c1cccc(N2C(=O)/C(=C/c3ccc(SCc4ccc(Cl)cc4)o3)SC2=S)c1	16µM*	?	?	-21%	22µM*	4%
CN(C(=O)CSc1nnc(-c2ccc([N+](=O)[O-])cc2)o1)C1CCCCC1	-5%	-11%	-14%	4%	.	-8%
Cc1cc(C(=O)CCl)c(C)n1CCc1ccc(Cl)cc1	?	-17%	4%	-3%	1%	-6%
Nc1c(C(=O)NCC2CCCO2)sc2nc3c(c(-c4ccco4)c12)CC/C3=C\c1ccco1 (configuration not stated)	16µM*	?	?	11µM*[quencher]	7.1µM*	9%
